According to PubChem BioAssay (NCATS):
Records with an inconclusive call do not appear. Active and inactive are the calls of the source. Calls come from the whole dose curve; as a rule, active = well fitted inhibition curve with a large enough effect; inconclusive = small, poorly fitted or top-dose-only effect; inactive = flat fitted curve, though single readings scatter.

Tests used:
Test in all cases: qHTS profiling for inhibitors of Plasmodium falciparum proliferation (AID 504749); note: nearly all actives have a fitted effect of over 60% in size
Details in all cases: P. falciparum in erythrocytes, SYBR Green DNA, 72 h; series mostly up to 28.7 µM
CP256 = tested on: CP256
Outline: (§1)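 SYBR Green fluorescence of parasite DNA, read after lysis and overnight dark incubation, measured growth over 72 h in erythrocyte culture at 0.3% parasitemia and 2.5% hematocrit. Data normalised to DMSO and 0.29 uM artemisinin, with plate-drift correction.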

CP260 = tested on: CP260
Outline: as §1

CP262 = tested on: CP262
Outline: as §1

CP265 = tested on: CP265
Outline: as §1

CP268 = tested on: CP268
Outline: as §1

CP269 = tested on: CP269
Outline: as §1

CP286 = tested on: CP286
Outline: as §1

CP291 = tested on: CP291
Outline: as §1

CP305 = tested on: CP305
Outline: as §1

CP315 = tested on: CP315
Outline: as §1

CP325 = tested on: CP325
Outline: as §1

CP329 = tested on: CP329
Outline: as §1

DFO2036 = tested on: DFO2036
Outline: as §1

DIV14 = tested on: DIV14
Outline: as §1

DIV17 = tested on: DIV17
Outline: as §1

DIV30 = tested on: DIV30
Outline: as §1

CP266 = tested on: CP266
Outline: as §1

CP297 = tested on: CP297
Outline: as §1

CP335 = tested on: CP335
Outline: as §1

Dd2 = tested on: Dd2
Outline: as §1

Measured: Potency
Potency is the fitted concentration of half-maximal effect.

CCCCN1CCCC1C(=O)Nc1c(C)cc(C)cc1C (stereo unspecified)
not listed: CP266 | CP297 | CP335 | Dd2
inactive: all other assays above

C[C@H](O)C(=O)Nc1c(I)c(C(=O)NC(CO)CO)c(I)c(C(=O)NC(CO)CO)c1I
not listed: CP315
inactive: all other assays above

COc1cccc(CCc2ccccc2OCC(CN(C)C)OC(=O)CCC(=O)O)c1 (stereo unspecified)
active: CP256 11.2 µM | CP260 3.55 µM | CP262 12 µM | CP265 7.08 µM | CP268 7.57 µM | CP269 6.75 µM | CP286 5.62 µM | CP291 12 µM | CP297 3.38 µM | CP305 7.57 µM | CP315 15.1 µM | CP329 12 µM | CP335 3.79 µM | DFO2036 11.2 µM | DIV14 2.13 µM | DIV17 2.39 µM | DIV30 6.75 µM | Dd2 1.41 µM

Cc1c(C)n(Cc2ccccc2)c2ccc(C(=O)OCCN(C)C)cc12
not listed: CP266
inactive: all other assays above

Cc1cc(N)c2cc(NC(=O)Nc3ccc4nc(C)cc(N)c4c3)ccc2n1
active: CP256 1.78 µM | CP260 5.62 µM | CP262 4.78 µM | CP265 7.08 µM | CP269 2.39 µM | CP286 4.47 µM | CP291 4.26 µM | CP297 4.78 µM | CP305 3.79 µM | CP315 7.57 µM | CP329 1.69 µM | CP335 7.57 µM | DFO2036 5.62 µM | DIV14 13.5 µM | DIV17 10.7 µM | DIV30 6.01 µM | Dd2 0.891 µM

O=C1[C@H]2CCCC[C@H]2C(=O)N1CCCCN1CCN(c2nsc3ccccc23)CC1
not listed: DIV14 | DIV17 | CP297
inactive: all other assays above

COc1ccc(/C=C/C(=O)c2ccc(OC)cc2OC)cc1
active: CP256 2.24 µM | CP260 8.91 µM | CP262 5.36 µM | CP265 5.01 µM | CP266 7.57 µM | CP268 13.5 µM | CP269 9.53 µM | CP286 10 µM | CP291 8.49 µM | CP297 8.49 µM | CP305 6.01 µM | CP325 12 µM | CP335 6.75 µM | DFO2036 7.94 µM | DIV14 10.7 µM | DIV17 16.9 µM | DIV30 12 µM | Dd2 7.08 µM

CCN1CCCC1=O
not listed: CP297
inactive: all other assays above

C[C@@H](CN(C)C)CN1c2ccccc2Sc2ccccc21
not listed: CP268 | CP269 | CP329 | DIV14 | DIV17 | DIV30 | Dd2
inactive: all other assays above

CC(Cc1cccc(C(F)(F)F)c1)NCCOC(=O)c1ccccc1 (stereo unspecified)
not listed: DIV14 | DIV17 | CP297 | Dd2
inactive: all other assays above

Cc1ccnc(NS(=O)(=O)c2ccc(N)cc2)n1
not listed: CP315
inactive: all other assays above

CCCCCCc1ccc(O)cc1O
not listed: CP266
inactive: all other assays above

CCOC(=O)c1cccc(N)c1
active: CP297 15.1 µM | DIV30 12 µM
inactive: CP256 | CP260 | CP262 | CP265 | CP286 | CP335 | DFO2036 | Dd2

NC(=O)C(=O)N/N=C/c1ccc([N+](=O)[O-])o1
active: CP329 15.1 µM
inactive: CP256 | CP260 | CP262 | CP265 | CP286 | CP335 | DFO2036 | Dd2

COc1cc2c(cc1OC)C(C(C(=O)N(CCc1ccc(OC)c(OC)c1OC)CCc1ccc(OC)c(OC)c1OC)c1ccccc1)=NCC2 (stereo unspecified)
inactive: DFO2036
active: CP256 5.62 µM | CP260 3.55 µM | CP262 9.53 µM | CP265 7.94 µM | CP268 13.5 µM | CP269 6.75 µM | CP286 7.94 µM | CP291 15.1 µM | CP297 3.38 µM | CP305 15.1 µM | CP315 13.5 µM | CP325 16.9 µM | CP329 13.5 µM | CP335 5.36 µM | DIV14 1.35 µM | DIV17 1.35 µM | DIV30 1.35 µM | Dd2 3.98 µM

Cc1c(F)c(N2CCNC(C)C2)cc2c1c(=O)c(C(=O)O)cn2C1CC1 (stereo unspecified)
not listed: CP266
inactive: all other assays above

CCCCCCCCCCCCCCCCOP(=O)([O-])OCC[N+](C)(C)C
not listed: CP297
inactive: all other assays above

C[C@@H]1C[C@H]2[C@@H]3CCC4=CC(=O)C=C[C@]4(C)[C@@]3(F)[C@@H](O)C[C@]2(C)[C@H]1C(=O)CO
active: DIV14 13.5 µM
not listed: CP291 | DIV17 | DIV30 | CP266 | CP297
inactive: all other assays above

CN(C(=O)CN(CCO)CC(=O)N(C)C(C)(C)Cc1ccccc1)C(C)(C)Cc1ccccc1
not listed: CP268 | CP286 | DIV14 | DIV17 | CP335
inactive: all other assays above
